Many of the other results were omitted from the sample, so hits are more common in it than they were.
Pf Dd2 inh = qHTS Primary assay for Inhibitors of Plasmodium falciparum Dd2 growth in vitro. P. falciparum Dd2 growth, SYBR Green, 72 h. Potency, µM (series often up to 28.9 µM), inactives show at the highest dose activity, negative = inhibition, actives largely listed as inhibitors. 120,000 tested, 4.3% active; active means well fitted inhibition curve with a large enough effect;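 further: plate controls were DMSO vehicle for no effect and reference drug for full effect; nearly all actives have a fitted effect of over 65% in size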
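Infected erythrocytes (Dd2, 0.3% parasitemia, 2.5% hematocrit final) are added to compound in RPMI-1640/Albumax II medium, grown 72 h at 37C in low oxygen, then lysed with saponin/Triton-X containing SYBR Green and read by fluorescence.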
Numbers without * were called inactive; i = inactive; [ ] = another dose, or the depositor's remark. Potency means the concentration at half of the fitted maximal effect.

SMILES	Pf Dd2 inh
O=C(CN1C(=O)NC2(CCOCC2)C1=O)Nc1ccccc1	4%
CN(C)c1ccc(CN2CCC(c3nc4ncccc4[nH]3)C2)cc1 (stereo not given)	-7%
CN(C)c1ccc(C(=O)NC[C@H]2O[C@@H](CO)[C@@H](O)[C@H]2N2CCN(c3ccccc3)CC2)cc1	i
O=C(NCc1ccccn1)c1c(OCC2CC2)cc(=O)n2c1CCCCC2	12%
Cc1ccccc1CN1C(=O)c2ccccc2Sc2ccc(C(=O)OCc3ccco3)cc21	8.9µM*
COC(=O)[C@H](NC(=O)[C@@H]1C[C@H](NC(=O)Nc2ccc(F)cc2F)CN1C(=O)CSC)C(C)C	-7%
CCc1nccc(CN2CCCC(CC3CC3)(C(=O)O)C2)n1 (stereo not given)	-8%
CC(=O)NC[C@@H]1C=C(C)[C@H](Cc2nnc(-c3cncn3C)o2)C[C@H]1C(C)C	0%[44.1 µM]
COc1ccc(Cl)cc1-c1ccc2c(c1)C(=O)N1C[C@@H](NS(=O)(=O)c3ccc(F)cc3)C[C@H]1C(=O)N2	7.1µM*
COc1cccc(C(=O)N2CCC(c3nn(-c4ccc(F)cc4)c(=O)[nH]3)CC2)c1	i
O=C(c1ccc2c(c1)N(Cc1ccc(Cl)cc1)C(=O)c1ccccc1S2(=O)=O)N1CCc2ccccc21	i
O=S1(=O)CCC(Cc2nc(-c3ccccn3)nn2Cc2ccccc2)C1 (stereo not given)	-15%
COc1ccccc1OCCn1c(NC(=O)c2ccccc2Cl)nc2ccccc21	-9%
COCCC(=O)N1CCC(N2C[C@H](O)C[C@H]2C(=O)NCc2cccc(OC)c2)CC1	34%
CCOC(=O)c1ccc(NC(=O)Cn2c(N3CCc4ccccc4C3)nc(C)cc2=O)cc1	-26%
COCCN1C(=O)CS(=O)(=O)C12CCN(C(=O)c1cc(F)cc(F)c1)CC2	-30%
Cc1ccc(C)c(N2CCN(C(=O)c3cnn(C(C)(C)C)c3C3CCN(C(=O)OC(C)(C)C)CC3)CC2)c1	8.9µM*
COc1ccccc1Cn1cc(C(=O)c2ccccc2)c(=O)c2cc(OC)c(OC)cc21	2.5µM*
COCC1CN(C2CCC2)CC12CCN(C(=O)c1cccc(C#N)c1)CC2 (stereo not given)	-23%
COc1ccc(C(C)NC(=O)c2cc3c(N4CCSCC4)nc(C)cn3n2)cc1OC (stereo not given)	i
COc1ccccc1CC(=O)N1CCCc2ncc(C(=O)N3CCCC[C@@H]3Cc3ccccc3)cc21	7.9µM*
CCOc1ccc(S(=O)(=O)c2c(C(=O)c3ccc(CC)cc3)cnc3ccc(C)cc23)cc1	i
CC(C)CCN1CCC2(C1)C(=NC1CCCCC1)NC(=O)N2c1cccnc1 (stereo not given)	77%
CN(C)S(=O)(=O)N1CCCN(S(=O)(=O)c2ccccc2)CCC(=O)NCC1	-2%
CCC(CC)C(=O)NC[C@H]1O[C@@H](CC(=O)N2CCN(c3ccc(F)cc3)CC2)[C@H](O)[C@@H]1O	-14%
SMILES	Pf Dd2 inh
CC1(COc2ccc(-c3nc(COc4ccccc4)no3)cn2)CCCNC1 (stereo not given)	i
COc1ccc(-c2ccc(C(=O)N[C@@H]3COCC[C@H]3OC)o2)cc1	-13%
COCCN1C(=O)c2ccccc2C(C(=O)NCCCOC(C)C)C12CCCCC2 (stereo not given)	-7%
O=C1CC(c2ccccc2)N(C(=O)C2CC2)CCCN(C(=O)c2cc3ccccc3[nH]2)CCN1 (stereo not given)	11µM*
CC(=O)Nc1cccc(C(=O)N2CCC(n3cc(-c4nc(C)no4)nn3)CC2)c1	-1%
COc1ccc(C(=O)Nc2ccc3c(c2)CN(Cc2ccc(F)cc2)C(=O)C(C)O3)c(OC)c1 (stereo not given)	i
COc1ccc(OC)c(NC(=O)C(C)n2c(=O)c(-c3ccccc3NC(C)=O)nc3ccccc32)c1 (stereo not given)	11µM*
COc1ccc(-n2nc(C3CCN(C(=O)c4ccccc4)CC3)[nH]c2=O)cc1	-21%
COc1ccc(-c2[nH]ncc2CN2CC[C@H]3CC[C@@H](C2)N3)cc1	-10%
CC(=O)N1CCC2(CC1)CN(C(=O)C1CCN(C)CC1)Cc1ccccc1O2	2%
CCc1nc2c(c(-c3ccc(O)cc3)n1)CCN(Cc1cccnc1)CC2	i
Cc1cc(C(=O)N2C[C@H]3CN(C4CCOCC4)C[C@@]3(C(=O)O)C2)n[nH]1	7%
COc1ccc(S(=O)(=O)Nc2ccc3c(c2)N(C(C)=O)CCC3)cc1F	10µM*
O=C(NCc1ccccc1)[C@H]1CN2CCC1C[C@@H]2Cn1cc(CSc2ccccc2)nn1 (stereo not given in full)	i
O=C1CCC2(CCCO2)CCN1Cc1ccc(C(F)(F)F)cc1 (stereo not given)	-9%
O=C1NCCN(C(=O)Cn2ncc3ccccc3c2=O)C1Cc1cnc[nH]1 (stereo not given)	0%
CCOC(=O)c1ccc(CNC(=O)N2CCC3(CC2)CN(c2ccccc2)C3=O)cc1	-27%
Cc1cccc(C(=O)N2CCC3(CC2)N=C(c2ccc(Cl)cc2)NO3)c1	24%
COc1ccccc1CCC(=O)N1CC[C@@H]2CN(S(C)(=O)=O)[C@@H]2C1	8%
Cc1ccccc1CSc1nc2cccnc2n1Cc1ccc(C(=O)NC2CC2)cc1	i
CC(C)Cc1nc(CN2C[C@@H]3CC[C@H](C2)N(Cc2ccccc2)C3)no1	10µM*
COc1ccc(C(NC(=O)Cn2cccnc2=O)C2CC(O)C2)cn1 (stereo not given)	0%
COc1ccc(-c2nc(C(C)C)nc3c2CN([S+](=O)([O-])c2cccc(OC)c2)CC3)cc1	i
Cc1nc(-c2ccc(OC3CCN(C(=O)c4[nH]nc5c4COc4ccccc4-5)C3)cc2)no1 (stereo not given)	-24%[5.79 µM]

Source: PubChem BioAssay
